Shown are actives, neighbours in structure and some others; about 19% of the full set was active somewhere.
DT40 TDP1 CPT: DT40-hTDP1 cell growth loss with CPT | chicken DT40 Tdp1-/-;hTDP1 cells + 20 nM CPT, ATP luminescence, 48 h | Potency, µM (titrated, usually from 46.2 µM), for inactives: at the top dose activity change, negative = growth inhibition, hits mostly inhibitors | 420,000 compounds, 12% hits | AID 686979; further: potency means the concentration at half of the fitted maximal effect; nearly all actives have a fitted effect of over 55% in size
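Cell growth measured by CellTiter-Glo luminescence after a minimum 48 h, 37 C compound exposure with 20 nM CPT in Tdp1-knockout DT40 cells stably expressing hTDP1, seeded 400/well; qHTS titration format.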
DT40 TDP1 no CPT: qHTS for Inhibitors of human tyrosyl-DNA phosphodiesterase 1 (TDP1): qHTS in cells in absence of CPT. Potency, µM (titrated, usually from 46.2 µM), without a hit: top-dose activity change, negative = growth inhibition, usual class: inhibitors. 420,000 compounds, 15% hits. DT40 Tdp1-/- hTDP1 cells, no CPT, ATP luminescence, 48 h; further: potency means the concentration at half of the fitted maximal effect; nearly all actives have a fitted effect of over 55% in size
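Stably hTDP1-transfected Tdp1-null chicken DT40 cells were treated with library compounds minus camptothecin and grown for at least 48 hr at 37 °C, after which cellular ATP was quantified by luminescence.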
HT1080-NT tox: kills 2HG-producing HT-1080-NT fibrosarcoma cells; Potency, µM (titrated, usually from 46.1 µM), without a hit: at the highest dose activity, negative = less viability, hits mostly cytotoxic; HT-1080-NT fibrosarcoma viability, CellTiter-Glo ATP luminescence, 48 h; AID 686970; 360,000 compounds, 1.6% hits;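 further: NT is the 2HG producing partner of a matched IDH1 knockdown line; potency means the concentration at half of the fitted maximal effect; 0% = DMSO-treated cells and -100% = media-only wells without cells; nearly all actives have a fitted effect of over 55% in size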
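Viability of the 2HG-overproducing fibrosarcoma line after 48 hours of compound exposure at 37 degrees C was determined by luminescence with CellTiter-Glo, and concentration-effect curves were then fitted and categorized.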
IL1B secr inh: inhibitors of inflammasome signaling (IL-1 beta secretion); THP-1 LPS/ATP IL-1B secretion, AlphaLISA, 16 h; hits give low values; activity change, % at 57.5 µM; 360,000 compounds, 4.7% hits; AID 743279; in the data active means activity change below about -50%; inconclusive means mostly about -30% to -49%
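THP-1 cells pretreated 1 hr with compounds (up to 57.5 uM final), then stimulated with LPS (250 ng/mL final) plus ATP (1.25 mM final); secreted IL-1B measured by AlphaLISA after 16 hr, decreased signal indicating inhibition.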
HT1080 IDH1KD tx: toxicity to HT-1080 IDH1 knockdown cells (counter line); HT-1080 IDH1 knockdown viability, ATP luminescence, 48 h; Potency, µM (titrated, usually from 46.1 µM), inactives show at the highest dose activity, negative = toxicity, most hits filed as cytotoxic; 360,000 compounds, 2% hits; AID 686971;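 further: potency means the concentration at half of the fitted maximal effect; 0% = DMSO wells and -100% = cell-free medium wells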
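After a 2 h attachment period, IDH1KD HT-1080 cells took pin-transferred compound for 48 h at 37 °C; ATP-based luminescence after 10 min room-temperature reagent incubation reported viability.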
Numbers without * were called inactive; ? = inconclusive; . = not tested or not shown; [ ] = another dose, or the depositor's remark. Unless noted, the call rests on the fitted dose curve; in most records, active means well fitted curve in the direction sought with a large enough effect; inconclusive means small, poorly fitted or top-dose-only effect, or another doubt; inactive means no such curve, though single readings can be large; an effect the other way counts as inactive or inconclusive. Unless noted, on the % scale 0 is the no-effect control and ±100 the full control effect.

SMILES	DT40 TDP1 CPT	DT40 TDP1 no CPT	HT1080-NT tox	IL1B secr inh	HT1080 IDH1KD tx
COc1ccc(CCNC(=O)CCCn2nc(C)c3sc4ccccc4c3c2=O)c(OC)c1	23.1µM*	?	.	.	.
Cc1ccc(-c2nc3ccccc3[nH]2)cc1NC(=O)c1sc2cc(Cl)ccc2c1Cl	8.2µM*	16.4µM*	-6.3%	-0.1	-3.5%
COc1ccccc1NC(=O)c1ccc(NC(=O)CN(C)Cc2ccccc2F)cc1	-8.3%	23.1µM*	-18.9%	.	-11.0%
COc1cc(Cl)c(C)cc1NC(=O)COC(=O)C1=COCCO1	2.3%	4.7%	0.9%	27.7	-7.4%
CC(=O)Nc1ccc(NC(=O)C(C)OC(=O)/C=C/c2cnc3ccccc3n2)cc1 (centres undefined)	-21.6%	-5.4%	25.9%	-0.9	1.7%
Cc1ccccc1OCC(O)Cn1c(=N)n(CCN2CCCCC2)c2ccccc21 (centres undefined)	5.8µM*	4.61µM*	.	.	.
O=C(Nc1ccc(-c2nc3c(ccc4ccccc43)o2)cc1)c1ccco1	?	18.4µM*	10µM*	12.9	10µM*
COCCCNC(=O)C1CCN(C(=O)c2ccc(-n3ccc4ccccc43)s2)CC1	18.4µM*	16.4µM*	.	.	.
CN(CCCNC(=O)C1CCC(=O)N1Cc1ccccc1Cl)c1ccccc1 (centres undefined)	-21.2%	?	-1.6%	-11.7	-16.1%
COc1ccccc1NS(=O)(=O)c1ccc(C(=O)NCC(c2ccccc2OC)N(C)C)cc1 (centres undefined)	-11.0%	-12.7%	-1.8%	-23.2	5.2%
COc1ccc(N(C)C(=O)CN(C)S(=O)(=O)c2ccc3c(c2)c(=O)n(C)c(=O)n3C)c(OC)c1	9.0%	?	1.4%	9.3	11.1%
Cc1nc2cc(-c3ccccc3)nn2c(C)c1CCC(=O)NCCc1ccccc1	16.4µM*	?	.	.	.
CCn1cc(S(=O)(=O)c2cccc(C)c2)c(=O)c2cc(F)c(N3CCN(c4ccccc4)CC3)cc21	-2.8%	?	.	.	.
O=C1OC(c2ccccc2)=C/C1=C\N1CCOCC1	23.1µM*	?	-2.1%	-11.5	5.4%
COc1ccc2nc(SCC(N)=O)cc(C)c2c1	1.1%	-1.8%	16.4%	-5.5	6.7%
COc1ccc(-c2nn(-c3ccccc3)cc2C(=O)Nc2ccc(C(=O)O)cc2)cc1	1.5%	?	-5.1%	-26.3	2.0%
S=C(c1cn(CCOc2ccccc2)c2ccccc12)N1CCCC1	17.8µM*	20µM*	?	-21.3	?
Clc1ccc(OCc2cn3ccccc3n2)c2ncccc12	14.6µM*	16.4µM*	-1.9%	-61.0*	-1.1%
CN(C)S(=O)(=O)c1cccc(C(=O)NCCc2ccccc2)c1	-4.8%	-23.0%	2.3%	-2.3	7.8%
Cc1cc(=O)c2cc(C(=O)Nc3ccc(F)cc3)ccc2[nH]1	-0.2%	-10.5%	.	.	.
O=S(=O)(c1cccs1)N1CCN(CC(O)COc2cc(Cl)ccc2Cl)CC1 (centres undefined)	?	23.1µM*	-25.4%	-16.2	?
COc1ccc(CN(C(=O)/C=C/c2ccccc2Cl)C2CCS(=O)(=O)C2)cc1 (centres undefined)	?	23.1µM*	-3.9%	0.0	-1.0%
CC1CC/C(=C\c2ccc3c(c2)OCO3)C(=O)/C1=C/c1ccc2c(c1)OCO2 (centres undefined)	?	?	?	-54.7*	?
COc1cccc(OCCCn2c(-c3ccc(Cl)cc3)nc3ccccc3c2=O)c1	-13.6%	-16.2%	.	.	.
COC(=O)c1ccccc1NC(=O)CCCS(=O)(=O)c1nc(-c2ccccc2OC)cc(C(F)(F)F)n1	-0.3%	-20.5%	.	.	.
O=C(c1cccc(F)c1F)N1CCOc2ccc(CN3CCN(Cc4ccccn4)CC3)cc2C1	10.1%	-7.8%	.	.	.
CCSc1nsc(NC(=O)Nc2ccccc2F)n1	18.4µM*	16.4µM*	?	-93.3*	-28.6%
CCC(C)/C(C)=N/NC(=O)CNS(=O)(=O)c1ccc([N+](=O)[O-])cc1 (centres undefined)	?	-8.4%	12.5%	-4.4	11.7%
O=C(COC(=O)c1ccc(OC(F)F)cc1)Nc1cccc(S(=O)(=O)NC2=NCCC2)c1	-15.0%	3.3%	5.3%	15.5	?
